One assay has as its system PLK4. The conditions noted are these: concentration: 1 μM, replicates: in singlicate; n = 1.
With `Cc1cccc(-c2nc(-c3ccc(S(C)(=O)=O)cc3)sc2-c2ccncc2)c1`, the “%Inh” value was 10%.

`Cc1ccc(NC(=O)c2ccnc(N3CCN(C)CC3)c2)cc1-c1ccc(C(=O)NCC2CC2)cc1` [GW775604]: the “%Inh” value stood at 0%.

With `COc1ccc(COc2cc(-n3cnc4ccccc43)sc2C(N)=O)cc1` [GSK1024304], the “%Inh” value is 4%.

On to `Fc1ccc(-c2ncn(CCCN3CCOCC3)c2-c2ccccn2)cc1` [SB-211742], for which the “%Inh” value was determined as 0%.

On to `CCCCCc1nc2c(N)ncnc2n1CCCCC` [SKF-97255], for which the “%Inh” value worked out at 25%.

As to `N#Cc1c(N2CCOCC2)sc(-c2ccn[nH]2)c1-c1ccc(Cl)cc1`, the “%Inh” value turned out to be 19%.

`O=C(Nc1cccc(-c2nn3ncccc3c2-c2ccnc(Nc3cccc(C(F)(F)F)c3)n2)c1)c1c(F)cccc1F` [GSK299495]: the “%Inh” value was determined as 0%.

With `CC(=O)Nc1ccc(COc2ccc(Nc3ccnc4cc(-c5ccccn5)ccc34)cc2)cc1.Cl` [GW440148], the “%Inh” value was found to be 0%.

For `c1ccc(-c2cc(-c3c[nH]nc3-c3ccccn3)ccn2)cc1` [GW576604], the “%Inh” value is listed as 0%.

Regarding `O=C(c1ccc(-c2cc(-c3c[nH]nc3-c3ccccn3)ccn2)cc1)N1CCOCC1` [GW812171], the “%Inh” value was determined as 0%.

`Nc1nc(-c2ccc3c(N)n[nH]c3c2)cc(N2CCCC2)n1` [GSK2227430]: the “%Inh” value is recorded as 0%.

For `COc1ccc(Nc2nccc(N3CCC(NC(=O)Nc4cccc(C(C)=O)c4)C3)n2)cc1` (centres unmarked) [GSK1379731], the “%Inh” value turned out to be 0%.

In the case of `O=C1Cc2cc(Nc3nc(NCc4cccc(S(=O)(=O)C(F)(F)F)c4)ncc3C(F)(F)F)ccc2N1`, the “%Inh” value was 4%.

Consider `Cc1cccc(Cn2ccn3c(=O)cc(N4CCOCC4)nc23)c1` [GSK2297542], for which the “%Inh” value was found to be 0%.

On to `O=c1cc(N2CCOCC2)nc2n(Cc3cccc(F)c3)ccn12` [GSK2297430], for which the “%Inh” value is 0%.

Consider `Cc1nnc(-c2ccc3occ(-c4ccc(C(C)O)cc4)c3c2)o1` (centres unmarked), for which the “%Inh” value came to 21%.

Turning to `O=c1cc(N2CCOCC2)nc2n(Cc3cccc4ccccc34)ccn12` [GSK2333389], the “%Inh” value amounted to 0%.

Regarding `Fc1ccc(-c2ncn(CCCN3CCOCC3)c2-c2cccnc2)cc1` [SB-211743], the “%Inh” value is reported as 0%.

Take `Cc1ccc(C(=O)NCC(N)=O)cc1-n1c(C)cc(OCc2ccc(F)cc2F)c(Br)c1=O`: the “%Inh” value is 0%.

Consider `Cn1ccc2ncnc(Oc3ccc(NC(=O)Nc4ccncc4)c(Cl)c3)c21`, for which the “%Inh” value is 0%.

`COc1ccc(Nc2ncc(C#N)c(Nc3ccccc3C(N)=O)n2)cc1N1CCN(C)CC1.Cl` [GSK1558669]: the “%Inh” value is listed as 99.8%.

Turning to `COc1ccc(S(=O)(=O)NC2CCN(c3cc(C)nc(Nc4cccc(C#N)c4)n3)CC2)cc1.O=C(O)C(F)(F)F` [GSK1653539], the “%Inh” value came to 0%.

Regarding `c1ccc(-c2n[nH]cc2-c2ccnc3ccccc23)nc1` [GW271431], the “%Inh” value is listed as 0%.

Turning to `Nc1nccc(-c2c(-c3ccc(F)cc3)ncn2C2CCN(CC(F)(F)F)CC2)n1` [SB-236560], the “%Inh” value is recorded as 17%.

As for `COc1cc2ncn(-c3cc(OCc4sccc4Cl)c(C(N)=O)s3)c2cc1OC` [GSK448459], the “%Inh” value is 4%.

Take `O=c1cc(N2CCOCC2)nc2n(Cc3cccc(Cl)c3Cl)c(C3CC3)nn12` [GSK2358994]: the “%Inh” value is reported as 9%.

With `CCc1nc(-c2cccc(C)c2)c(-c2ccnc(NCc3ccccc3)c2)s1`, the “%Inh” value is on record as 0%.

For the compound `CSc1ccc(-c2cc3ncnc(SCC(=O)O)c3s2)cc1`, the “%Inh” value is 11%.

For `COc1ccc(Nc2nccc(N3CCC(NC(=O)Nc4cc(C)ccc4C)C3)n2)cc1` (centres unmarked) [GSK1379741], the “%Inh” value was determined as 0%.

For `CC(C)(C)n1cnc2c(N)ncnc21` [SKF-97359], the “%Inh” value stood at 0%.

Consider `O=C(Nc1n[nH]c2cc(-c3cccc(F)c3)ccc12)C1CC1` [SB-735464], for which the “%Inh” value stood at 4%.

Consider `Cc1c2ccc(N(C)c3ccnc(Nc4cccc(S(N)(=O)=O)c4)n3)cc2nn1Cc1ccccc1.Cl.Cl` [GW787226], for which the “%Inh” value is on record as 50%.

`O=C(NCCNc1ccnc(Nc2ccc(F)cc2)n1)c1cc2ccccc2s1` [GSK1379874]: the “%Inh” value was 0%.

On to `Cc1cn2c(=O)cc(N3CCOCC3)nc2n1Cc1cccc(Cl)c1Cl` [GSK2334006], for which the “%Inh” value was 0%.

The next assay deals with PRKCD. The note with it: concentration: 1 μM, replicates: in singlicate; n = 1.
As to `Cc1cccc(-c2nc(-c3ccc(S(C)(=O)=O)cc3)sc2-c2ccncc2)c1`, the “%Inh” value was determined as 24%.

For the compound `Cc1ccc(NC(=O)c2ccnc(N3CCN(C)CC3)c2)cc1-c1ccc(C(=O)NCC2CC2)cc1` [GW775604], the “%Inh” value came to 0%.

On to `COc1ccc(COc2cc(-n3cnc4ccccc43)sc2C(N)=O)cc1` [GSK1024304], for which the “%Inh” value is recorded as 4%.

Regarding `Fc1ccc(-c2ncn(CCCN3CCOCC3)c2-c2ccccn2)cc1` [SB-211742], the “%Inh” value was found to be 28%.

Turning to `CCCCCc1nc2c(N)ncnc2n1CCCCC` [SKF-97255], the “%Inh” value is 18%.

In the case of `N#Cc1c(N2CCOCC2)sc(-c2ccn[nH]2)c1-c1ccc(Cl)cc1`, the “%Inh” value was found to be 0%.

For the compound `O=C(Nc1cccc(-c2nn3ncccc3c2-c2ccnc(Nc3cccc(C(F)(F)F)c3)n2)c1)c1c(F)cccc1F` [GSK299495], the “%Inh” value stood at 0%.

Regarding `CC(=O)Nc1ccc(COc2ccc(Nc3ccnc4cc(-c5ccccn5)ccc34)cc2)cc1.Cl` [GW440148], the “%Inh” value is on record as 0%.

For `c1ccc(-c2cc(-c3c[nH]nc3-c3ccccn3)ccn2)cc1` [GW576604], the “%Inh” value came out at 0%.

With `O=C(c1ccc(-c2cc(-c3c[nH]nc3-c3ccccn3)ccn2)cc1)N1CCOCC1` [GW812171], the “%Inh” value is recorded as 12%.

For `Nc1nc(-c2ccc3c(N)n[nH]c3c2)cc(N2CCCC2)n1` [GSK2227430], the “%Inh” value stood at 0%.

As to `COc1ccc(Nc2nccc(N3CCC(NC(=O)Nc4cccc(C(C)=O)c4)C3)n2)cc1` (centres unmarked) [GSK1379731], the “%Inh” value is on record as 0%.

As to `O=C1Cc2cc(Nc3nc(NCc4cccc(S(=O)(=O)C(F)(F)F)c4)ncc3C(F)(F)F)ccc2N1`, the “%Inh” value was 17%.

For `Cc1cccc(Cn2ccn3c(=O)cc(N4CCOCC4)nc23)c1` [GSK2297542], the “%Inh” value is 9%.

`O=c1cc(N2CCOCC2)nc2n(Cc3cccc(F)c3)ccn12` [GSK2297430]: the “%Inh” value is given as 2%.

For `Cc1nnc(-c2ccc3occ(-c4ccc(C(C)O)cc4)c3c2)o1` (centres unmarked), the “%Inh” value amounted to 11%.

`O=c1cc(N2CCOCC2)nc2n(Cc3cccc4ccccc34)ccn12` [GSK2333389]: the “%Inh” value turned out to be 0%.

On to `Fc1ccc(-c2ncn(CCCN3CCOCC3)c2-c2cccnc2)cc1` [SB-211743], for which the “%Inh” value amounted to 6%.

With `Cc1ccc(C(=O)NCC(N)=O)cc1-n1c(C)cc(OCc2ccc(F)cc2F)c(Br)c1=O`, the “%Inh” value is reported as 33%.

With `Cn1ccc2ncnc(Oc3ccc(NC(=O)Nc4ccncc4)c(Cl)c3)c21`, the “%Inh” value is 6%.

`COc1ccc(Nc2ncc(C#N)c(Nc3ccccc3C(N)=O)n2)cc1N1CCN(C)CC1.Cl` [GSK1558669]: the “%Inh” value is 94%.

Turning to `COc1ccc(S(=O)(=O)NC2CCN(c3cc(C)nc(Nc4cccc(C#N)c4)n3)CC2)cc1.O=C(O)C(F)(F)F` [GSK1653539], the “%Inh” value turned out to be 0%.

`c1ccc(-c2n[nH]cc2-c2ccnc3ccccc23)nc1` [GW271431]: the “%Inh” value amounted to 4%.

Regarding `Nc1nccc(-c2c(-c3ccc(F)cc3)ncn2C2CCN(CC(F)(F)F)CC2)n1` [SB-236560], the “%Inh” value is reported as 0%.

Take `COc1cc2ncn(-c3cc(OCc4sccc4Cl)c(C(N)=O)s3)c2cc1OC` [GSK448459]: the “%Inh” value is on record as 0%.

Regarding `O=c1cc(N2CCOCC2)nc2n(Cc3cccc(Cl)c3Cl)c(C3CC3)nn12` [GSK2358994], the “%Inh” value is reported as 0%.

As to `CCc1nc(-c2cccc(C)c2)c(-c2ccnc(NCc3ccccc3)c2)s1`, the “%Inh” value was 16%.

In the case of `CSc1ccc(-c2cc3ncnc(SCC(=O)O)c3s2)cc1`, the “%Inh” value is reported as 17%.

For `COc1ccc(Nc2nccc(N3CCC(NC(=O)Nc4cc(C)ccc4C)C3)n2)cc1` (centres unmarked) [GSK1379741], the “%Inh” value was found to be 0%.

With `CC(C)(C)n1cnc2c(N)ncnc21` [SKF-97359], the “%Inh” value turned out to be 1%.

As to `O=C(Nc1n[nH]c2cc(-c3cccc(F)c3)ccc12)C1CC1` [SB-735464], the “%Inh” value stood at 0%.

As to `Cc1c2ccc(N(C)c3ccnc(Nc4cccc(S(N)(=O)=O)c4)n3)cc2nn1Cc1ccccc1.Cl.Cl` [GW787226], the “%Inh” value was found to be 0%.

Regarding `O=C(NCCNc1ccnc(Nc2ccc(F)cc2)n1)c1cc2ccccc2s1` [GSK1379874], the “%Inh” value was found to be 0%.

With `Cc1cn2c(=O)cc(N3CCOCC3)nc2n1Cc1cccc(Cl)c1Cl` [GSK2334006], the “%Inh” value turned out to be 0%.

The values above are taken from PMC5540273 (PLoS ONE, 2017).
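Also: KINOMEscan kinase panel screen.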
